EPAC1 antag: blocks human EPAC1 exchange factor | AID 720709 | O95398 | Potency, µM (top dose mostly 115 µM), without a hit: at the top dose activity change, negative = inhibition, most hits filed as inhibitors | EPAC1 GEF assay, Rap1b-BODIPY-GDP exchange fluorescence | hit rate 0.14% among 360,000;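 also: plate controls were vehicle for no effect and positive control for full effect; nearly all actives have a fitted effect of over 50% in size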
Target sequence (O95398 whole entry, looked up): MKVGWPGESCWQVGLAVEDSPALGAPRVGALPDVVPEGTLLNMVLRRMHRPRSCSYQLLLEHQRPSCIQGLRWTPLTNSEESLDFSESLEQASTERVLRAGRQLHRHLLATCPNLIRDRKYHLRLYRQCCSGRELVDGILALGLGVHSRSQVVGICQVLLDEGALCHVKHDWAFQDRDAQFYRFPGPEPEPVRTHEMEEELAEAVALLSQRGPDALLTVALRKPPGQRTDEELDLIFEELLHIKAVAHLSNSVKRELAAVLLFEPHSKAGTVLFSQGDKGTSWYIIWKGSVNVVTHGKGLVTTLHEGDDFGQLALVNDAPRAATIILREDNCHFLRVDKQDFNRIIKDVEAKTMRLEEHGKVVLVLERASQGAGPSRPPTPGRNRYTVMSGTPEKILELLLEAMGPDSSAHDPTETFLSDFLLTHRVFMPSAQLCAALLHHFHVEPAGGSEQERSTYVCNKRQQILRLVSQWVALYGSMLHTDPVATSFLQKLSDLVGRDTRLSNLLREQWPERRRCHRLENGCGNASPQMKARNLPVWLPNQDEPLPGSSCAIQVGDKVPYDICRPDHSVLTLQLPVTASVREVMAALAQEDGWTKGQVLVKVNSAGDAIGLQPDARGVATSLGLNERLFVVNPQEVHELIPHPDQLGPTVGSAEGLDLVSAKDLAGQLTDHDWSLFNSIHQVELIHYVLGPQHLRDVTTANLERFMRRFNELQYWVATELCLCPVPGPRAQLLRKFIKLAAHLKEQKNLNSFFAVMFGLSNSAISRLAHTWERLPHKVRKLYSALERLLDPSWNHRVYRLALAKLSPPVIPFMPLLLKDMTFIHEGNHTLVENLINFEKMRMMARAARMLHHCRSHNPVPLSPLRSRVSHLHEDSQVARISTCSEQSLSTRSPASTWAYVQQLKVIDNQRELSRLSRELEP
USP1 inh: blocks the human USP1/UAF1 deubiquitinase complex. recombinant USP1/UAF1, Ub-Rhodamine cleavage fluorescence. hit rate 0.23% among 390,000. AID 743255. Potency, µM (highest dose often 57.1 µM), for the others: at the highest dose activity change, negative = inhibition, hits mostly inhibitors. O94782; also: % is scaled to controls: 0 for no effect and ±100 for the full control effect; nearly all actives have a fitted effect of over 60% in size
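1 nM enzyme complex + cpd, 15 min RT; start with Ub-Rho 150nM final; kinetic fluorescence ex 480/em 540, 6 reads q60 s. Buffer 50mM HEPES pH 7.8, 0.5mM EDTA, 0.1 mg/ml BSA, 1mM TCEP, 0.01% Tween-20.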
EPAC1 agonist: activates human EPAC1 exchange factor; EPAC1 agonist qHTS, biochemical assay; response scale: 100% = response to 6.5 mM cAMP; Potency, µM (doses to about 154 µM), for the others: top-dose activation, actives largely listed as activators; hit rate 0.073% among 360,000; AID 720707; also: nearly all actives have a fitted effect of over 60% in size
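Read-out is the fluorescence drop as BODIPY-GDP leaves Rap1B (480 nm excitation, 540 nm emission), recorded every 5 minutes over 30 minutes. Reactions held 100 nM EPAC1, 250 nM Rap1B–BODIPY-GDP and 50 uM GDP, with 6.5 mM cAMP setting full activation.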
EPAC2 antag: EPAC2 (human) antagonism. hit rate 0.18% among 360,000. EPAC2 GEF exchange of Rap1B-BODIPY-GDP, fluorescence. Potency, µM (series often up to 114 µM), for the others: at the highest dose activity, negative = inhibition, most hits filed as inhibitors; also: % is scaled to controls: 0 for no effect and ±100 for the full control effect; nearly all actives have a fitted effect of over 45% in size
EPAC2 ag: agonists of human EPAC2 (RAPGEF4); Potency, µM (highest dose often 154 µM), inactives show at the top dose activation, hits mostly activators; hit rate 0.079% among 360,000; EPAC2 activation, biochemical qHTS; response scale: 100% = 6.5 mM cAMP response; AID 720711; also: nearly all actives have a fitted effect of over 50% in size
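Compounds were added across a concentration range to EPAC2 (100 nM), RAP1B-BODIPY-GDP (250 nM) and GDP (50 uM). After 5 min at room temperature, fluorescence was recorded at 5-min intervals for 30 min.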
12-LOX inh: inhibitors of human 12S-lipoxygenase ALOX12; hit rate 1.1% among 580,000; Potency, µM (top dose mostly 108 µM), for inactives: at the top dose activity change, negative = inhibition, hits mostly inhibitors; AID 1671190; P18054; purified 12hLO, xylenol orange hydroperoxide absorbance; also: % is scaled to controls: 0 for no effect and ±100 for the full control effect
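Hydroperoxide product was detected by ferrous iron/xylenol orange as the 573 to 405 nm absorbance ratio. Arachidonic acid at 40 uM (final) was turned over for 30 min at room temperature by 150 nM human 12hLO, pH 7.0 Hepes buffer, after 15 min compound preincubation.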
Active calls of the source: *; ? = inconclusive; · = not tested or not shown; ! = a repeat was not active; [ ] = dose if it differs, or a comment. Rows were chosen to be rich in hits. Some 1.3% of all compounds tested hit in one or more screens of this group. Calls follow the shape of the dose curve; as a rule, active = well fitted curve in the direction sought with a large enough effect; inconclusive = small, poorly fitted or top-dose-only effect, or another doubt; inactive = no such curve, though single readings can be large; an effect the other way counts as inactive or inconclusive. Potency is read from the fitted curve at half-maximal effect.

SMILES | EPAC1 antag | USP1 inh | EPAC1 agonist | EPAC2 antag | EPAC2 ag | 12-LOX inh
COc1ccc(NC(=O)CN2CCCCC2)cc1S(=O)(=O)N1CCCCC1 | -8% | -18% | 0% | 3% | 5% | 2.5µM*
O=C(NC(=S)Nc1ccc(Cl)cc1)c1ccccc1 | -13% | -23% | 13% | 7% | 6% | 45µM*
Cc1cc2nc3c(=O)[nH]c(=O)[nH]c3nc2c([N+](=O)[O-])c1N | 15% | ? | 89µM* | 33% | 12% | -6%
Cc1ccc(-c2cc(-c3ccc(F)cc3)nc(N)c2C#N)o1 | ? | -16% | 0% | -3% | 8% | 6.3µM*
Cc1ccc(C(=O)N2CC(CO)C3(CCNCC3)C2)c(C)c1 (centres undefined) | · | · | · | · | · | 39%
COc1ccc(C2Cn3nnc(C(=O)N4CCN(C(=O)CCc5ccccc5)CC4)c3CO2)cc1 (centres undefined) | · | · | · | · | · | 18%
Cc1cc2ccccn2c1C(=O)c1ccccc1Br | 1% | -13% | 5% | 13µM* | 21% | -22%
COc1ccc(OC)c(NC(=O)Cc2c(C)c3ccc(O)c(C)c3oc2=O)c1 | · | · | · | · | · | 9%
CC1CCCCN1CCNC(=O)C12CC3CC(CC(C3)C1)C2 (centres undefined) | · | · | · | · | · | -2%
Cc1c(-c2ccccc2F)[nH]c2ccc(CNC(=O)Cn3ccc(=O)[nH]c3=O)cc12 | · | · | · | · | · | -4%
CC(C)(Cc1ccc(O)cc1)NC(=O)CC(=O)N/N=C/c1ccc([N+](=O)[O-])cc1 | -5% | -20% | 3% | -2% | 7% | 1%
COc1c(C2CC(=O)Nc3c2ncn3-c2cccc(Cl)c2)cc2c(c1OC)OCO2 (centres undefined) | · | · | · | · | · | -17%
CCc1ccc(C(=O)N2CCC(Cc3nc(-c4cccc(OC)c4)no3)CC2)cc1 | · | · | · | · | · | -14%
C[C@@H]1CN([C@H](C)CO)C(=O)c2cc(Br)cnc2O[C@@H]1CN(C)C(=O)CC1CC1 | 7% | -24% | -4% | -3% | -6% | -6%
COc1cccc(C2=CC(=O)CC(c3ccco3)C2)c1 (centres undefined) | -6% | -23% | 6% | -22% | 14% | 35µM*
COc1ccc(C2/C(=C(\O)c3ccc4c(c3)CC(C)O4)C(=O)C(=O)N2Cc2cccnc2)c(OC)c1 (centres undefined) | 10% | -20% | 9% | 9% | 8% | 11µM*
COCc1cc(C)nc(SCC(=O)c2ccc(O)c(O)c2)c1C#N | ? | -5% | -4% | 10% | 5% | 0.89µM*
COc1ccc(C(=O)NC(=S)Nc2ccc(S(=O)(=O)Nc3cc(OC)nc(OC)n3)cc2)cc1 | -1% | 0% | -1% | -2% | 5% | 7.1µM*
O=[N+]([O-])c1ccc(N/N=C/c2ccccc2O)cc1 | -28% | 3% | 11% | -5% | 0% | 3%
Cc1cc(C)c2c(N)c(C(=O)NN3CC(=O)N(c4ccccc4)CC3=O)sc2n1 | ? | -2% | 0% | 0% | 6% | 50µM*
O=C(COc1ccccc1)Nc1ccc(-c2nnc3n2CCCC3)cc1 | · | · | · | · | · | 28µM*
CC(C)(C)OC(=O)NCCNC(=O)c1cc2ccccc2[nH]1 | · | · | · | · | · | 0%
COc1ccc(C2C(C(C)=O)=C(C)N=c3s/c(=C\c4ccco4)c(=O)n32)c(OC)c1 (centres undefined) | -24% | -18% | 5% | -8% | 29% | ?
CC(C)(CNC(=O)c1cc(-c2ccc3c(c2)CCCC3)on1)N1CCOCC1 | · | · | · | · | · | -5%
c1ccc(-c2cc3n(c2)CCc2ccccc2-3)cc1 | -4% | -11% | 3% | -6%[57.1 µM] | 9% | 6.3µM*!
SMILES | EPAC1 antag | USP1 inh | EPAC1 agonist | EPAC2 antag | EPAC2 ag | 12-LOX inh
CCN(CC(=O)Nc1cc(Cl)ccc1C)C(=O)CCOc1ccccc1C | -5% | -7% | -9% | -14% | 12% | -7%
N#Cc1ccccc1COC(=O)c1cccc2ccccc12 | · | · | · | · | · | -5%
Cc1cc(C)c2c(-n3cccc3)nn(CC(=O)Nc3ccc(Cl)cc3)c2n1 | · | · | · | · | · | -36%
Fc1ccccc1-n1c(C23CC4CC(CC(C4)C2)C3)n[nH]c1=S | · | · | · | · | · | 14µM*
N#Cc1nc(-c2ccco2)oc1N1CCN(CC(=O)Nc2ccccc2Br)CC1 | · | · | · | · | · | 16%
CCCCn1c(=S)[nH]c2c(=O)n(C)c(=O)n(C)c21 | 0% | -14% | 3% | 5% | 2% | 45µM*
CCn1c(-c2sc(-c3ccccc3)nc2C)n[nH]c1=S | -9% | 4% | -4% | -16% | -14% | 45µM*
O=C(C1=Cc2sc3c(c2CS1)CCCC3)N1CCC2(CC1)OCCO2 | · | · | · | · | · | 35µM*
O=C1NC(=S)S/C1=C\C=C\c1ccc([N+](=O)[O-])o1 | 56µM* | -24% | 0% | 50µM* | -11% | ?
COc1ccc(Cl)cc1-c1ncc2c(n1)OCCN(c1ccccc1)C2=O | · | · | · | · | · | 1%[176 µM]
COc1ccc(CN2C(=O)c3cccnc3C2Nc2cc(Cl)ccc2OC)cc1 (centres undefined) | ? | 2% | 6% | -5% | 21% | 13µM*
COc1ccc(C(=O)Oc2ccc(/C=N/Nc3ccc(Cl)c(C(=O)O)c3)cc2OC)cc1 | -26% | ? | -2% | 20µM* | -16% | ?
COCCCn1c(=NC(=O)c2ccccc2)c(C#N)cc2c(=O)n3cccc(C)c3nc21 | 12% | -6% | 9% | 6% | -16% | ?
CC(=O)c1ccc(NC(=O)CN2CCN(c3nc(-c4ccco4)c4c(c3C#N)CCC4)CC2)cc1 | · | · | · | · | · | -14%
Cc1cc(C)c(C)c(OCCNCc2ccccc2)c1 | -1% | -24% | 3% | -4% | 0% | -16%
C#CCN(C)C(=O)[C@@H](C)C1CC[C@@]2(C)Cc3sc(NC(=O)C4CC4)nc3[C@@H](C)[C@@H]2[C@H]1O (some centres undefined) | · | · | · | · | · | 112µM*
Cc1cc(C)cc(C(=O)NC(=S)Nc2ccc(-c3cc4ccccc4oc3=O)cc2)c1 | -4% | -10% | -8% | 9% | 18% | 10µM*
S=c1sc2c(s1)SCCCCS2 | · | · | · | · | · | -68%
CCOC(=O)c1sc(NC(=O)c2cccc(S(=O)(=O)N3CCN(C)CC3)c2)cc1C | -20% | -8% | 21% | -2% | 3% | 45µM*
O=C(COc1ccccc1F)Nc1cccc2cccnc12 | · | · | · | · | · | 10%
O=C(O)CCN1C(=O)/C(=C/c2ccc(-c3nc4ccccc4s3)o2)SC1=S | -24% | 7.1µM* | -6% | 2% | 3% | 40µM*
Cc1ccc(NNC(N)=S)cc1Cl | 6% | -12% | 11% | 3% | 6% | 28µM*

Assay outcomes (PubChem)
